Rows were chosen to be rich in hits. Some 1.8% of all compounds tested hit in one or more screens of this group.
Imprint erasure – genomic imprint erasure induction; mouse ES Peg3-LacZ reporter, beta-gal luminescence, 40 h; Potency, µM (highest dose often 60.7 µM), actives largely listed as activators; 110,000 compounds, 0.02% hits
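Gelatin-coated wells received 300 freshly trypsinized female ES cells with a Peg3LacZ-Neo reporter on the maternal allele, then incubated 40 hours at 37C. BetaGlo was added for 5 minutes at room temperature before a single luminescence read.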
IkB signaling – suppresses IkB signaling in ABC-DLBCL reporter cells; Potency, µM (titrated, usually from 57.1 µM); ABC-DLBCL IkBa-CBG/CBR dual luciferase ratio, 4 h; response scale: scaled: untreated 0%, proteasome inhibitor 100%; AID 445; 110,000 compounds, 0.04% hits; active means well fitted curve in the direction sought with a large enough effect in the signal ratio, not every such curve was filed as active; inconclusive means small, poorly fitted or top-dose-only effect, or a change in a side signal; the % refers to the signal ratio;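 further: the direction sought is a rising ratio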
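Luminescence ratio of IκBα-fused green versus native red beetle luciferase in OCI-Ly3 cells, 4 h post-doxycycline with compound; red signal alone, scaled from basal (0%) to zero light (-100%), flagged nonspecific or cytotoxic effects.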
p53ts 39C kill – kills p53ts cells at the nonpermissive temperature. H1299-p53A138V viability at 39C, ATP luminescence, 24 h. Potency, µM (top dose mostly 46.1 µM), hits mostly cytotoxic. 130,000 compounds, 1.5% hits; further: nearly all actives have a fitted effect of over 55% in size
p53ts 32C kill – cytotoxicity in p53ts cells at permissive temperature; H1299-p53A138V at 32C, ATP luminescence viability, 24 h; Potency, µM (series often up to 46.1 µM), usual class: cytotoxic; 130,000 compounds, 0.93% hits; AID 924; further: nearly all actives have a fitted effect of over 55% in size
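ATP-content luminescence (ATPlite) read-out after 24 h compound exposure at 32C in H1299-p53A138V cells (600/well). Tested up to 46 uM. Normalized to DMSO (0%) and 100 uM tamoxifen (100% killing); Hill-fit AC50.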
Hits are given with their value; 0 = inactive; ? = inconclusive; - = not tested or not shown; ! = a repeat was not active; [ ] = another dose, or the depositor's remark. Unless noted, the call rests on the fitted dose curve; in most records, active means well fitted curve in the direction sought with a large enough effect; inconclusive means small, poorly fitted or top-dose-only effect, or another doubt; inactive means no such curve, though single readings can be large; an effect the other way counts as inactive or inconclusive.

SMILES	Imprint erasure	IkB signaling	p53ts 39C kill	p53ts 32C kill
CC(C(=O)O)c1ccc(N2Cc3ccccc3C2=O)cc1 (stereo not drawn)	0	-	10µM	10µM
Nc1cccc(-c2nc3ccccc3[nH]2)c1	0	0	?	?
Clc1ccccc1-c1nccc(-n2ccnc2)n1	0	0[11.4 µM]	0	0
CCCCN(CCCNC(=O)c1cc(Nc2ccc(OC)cc2)nc2ccccc12)Cc1ccccc1	0[10.9 µM]	0	0	0
COc1ccc(-c2cc(C(F)(F)F)nc(SCCC(=O)Nc3ccccc3F)n2)cc1	0[10.9 µM]	0	0	0
COc1ccc(C2c3c(-c4ccccc4O)n[nH]c3C(=O)N2Cc2ccco2)cc1 (stereo not drawn)	0[10.9 µM]	?	?	0
CC(C)CCNC(=O)Nc1ccc2c(c1)N(C)C(=O)c1ccccc1S2	0[10.9 µM]	?	0	0
CCc1nc(-c2cc(S(=O)(=O)N3CCN(c4ccccc4F)CC3)ccc2OC)no1	0[10.9 µM]	0	0	0
CCOC(=O)c1ccc2nc(NC(=O)c3ccco3)sc2c1	0	?	?	?
CSc1nn(Cc2cccc(Cl)c2)c(N(C(C)=O)C(C)=O)c1S(=O)(=O)c1ccccc1	0[10.9 µM]	0	20µM	0
Cc1ccsc1C(=O)Nc1ccc2c(c1)OCCO2	-	-	14µM	-
O=c1c2c(nc3cc(-c4ccc(F)cc4)[nH]n13)CCCC2	0	?	10µM	13µM
Cc1nn(-c2ccc(C(=O)O)cc2)c(N)c1-c1ccccc1	0	?	10µM	7.9µM
CN(C)c1ccc(N=Nc2ccccc2C(=O)OCC(=O)N(C)c2ccccc2)cc1	-	-	?	10µM
Cc1ccc2nc(NC(=O)c3cc(=O)c4cc(C)c(C)cc4o3)sc2c1	0[10.9 µM]	0	0	0
OC[C@@H]1O[C@@H](n2cnc3c(NC4CCCC4)ncnc32)[C@@H](O)[C@H]1O	-	?	0	0
Cc1cc(C(=O)Nc2sc3c(c2C#N)CCC3)no1	0	0	13µM	10µM
O=C(Nc1cccc(C(=O)N2CCCCC2)c1)c1nsc2ccccc12	0[10.9 µM]	0	10µM	16µM
CNC1=C(Cl)C(=O)c2ccncc2C1=O	0	-	4µM	1.6µM
O=C(O)c1ccc2cc(-c3ccc(O)c(C45CC6CC(CC(C6)C4)C5)c3)ccc2c1	0	-	?	20µM
CC(C)(C)c1ccc(C(=O)Nc2ccc(C(=O)OCc3cc(=O)n4ccsc4n3)cc2)cc1	0[10.9 µM]	?	16µM	16µM
Cc1ccc2scc(N3CCN(c4cccc(C(F)(F)F)c4)CC3)c(=O)c2c1	0[10.9 µM]	0	?	0
CCOC(=O)c1c(S(=O)(=O)N2CCC(C(=O)Nc3ccc(C)cn3)CC2)c(C)n(C)c1C	0[10.9 µM]	0	0	0
Cc1cc(C)c2c(n1)nn1c(C)c(CCC(=O)Nc3cccc(C)c3C)c(C)nc21	0[10.9 µM]	0	?	0
COc1ccccc1NC(=O)N(Cc1ccco1)C1CCN(C(C)=O)CC1	0[10.9 µM]	0	0	0
SMILES	Imprint erasure	IkB signaling	p53ts 39C kill	p53ts 32C kill
O=S(=O)(NCc1ccccc1)c1ccc2[nH]c3c(c2c1)CCCCC3	0[10.9 µM]	0	32µM	0
Oc1c(Br)cc(Br)c2cccnc12	0	-	7.9µM	?
O=S(=O)(NCc1ccc(F)cc1)c1ccc2[nH]c3c(c2c1)CCCC3	-	-	-	0
CS(=O)(=O)c1ccc2nc(NC(=O)c3ccco3)sc2c1	0	?	13µM	13µM
COc1ccccc1N=c1oc2cc(O)ccc2cc1C(N)=O	0	?	13µM	?
N#Cc1c(-c2ccccc2)no[n+]1[O-]	0	?	16µM	?
COc1ccc(NC(=O)Nc2ccccc2OCc2cc(=O)n3ccccc3n2)c(OC)c1	0[10.9 µM]	0	16µM	?
COc1cccc(CCc2ccccc2OCC[C@@H]2C[C@@H](O)CN2C)c1	0	-	13µM	?
O=S(=O)(Nc1cccc(-c2ccc(N3CCCCCC3)nn2)c1)c1ccccc1	0[10.9 µM]	0	?	?
Cc1ccc(CNS(=O)(=O)c2ccc3[nH]c4c(c3c2)CCCCC4)cc1	0[10.9 µM]	?	20µM	0
CN1CCc2cccc3c2[C@H]1Cc1ccc(O)c(O)c1-3	0	0	6.3µM	25µM
CCn1c(=N)n(CCOc2ccc(Br)cc2)c2ccccc21	0[10.9 µM]	?	13µM	?
C=CC[C@@H]1C=C[C@@H](O/N=C\[C@@H](OC)[C@H](C)/C=C\CC(=O)OC)[C@@H](CO)O1	-	-	0[9.22 µM]	0[9.22 µM]
CC(=O)c1cccc(NS(=O)(=O)c2ccc(N/C=C/C(=O)c3ccc(F)cc3)cc2)c1	-	-	0	-
Clc1cccc(-n2ncc3c(N4CCCCCC4)ncnc32)c1	0[10.9 µM]	?	13µM	?
Cc1cc(C)c2nc3c(c([C@H](O)C4CCCCN4)c2c1)CC/C3=C/c1ccc(Cl)cc1 (stereo partly drawn)	0[10.9 µM]	-	-	-
N#CC(=NCCO)C1=C(O)c2ccccc2C1=O	0[10.9 µM]	0[11.4 µM]	0[9.22 µM]	?
CC1=NN(c2ccccc2)C(=O)/C1=C\c1cc(C)n(-c2ccccc2)c1C	-	-	0	-
CN(C)Cc1ccccc1-c1cc(Nc2ccccc2)ncn1	0	0[11.4 µM]	0	0
CN(C)CCCN1c2ccccc2Sc2ccc3ccccc3c21	0[10.9 µM]	0[11.4 µM]	0[9.22 µM]	0[9.22 µM]
Cc1ccc2nc(Cl)c3cc(C(=O)NCCCN(C)Cc4ccccc4)sc3c2c1	0[10.9 µM]	?	12.6µM	?
CCCCCCCCCCCCCCCC(=O)O[C@H](CC(=O)O)C[N+](C)(C)C	0	0	?	13µM
CCCS(=O)(=O)Nc1cc(-c2cn3ccc(C)cc3n2)ccc1C	0[10.9 µM]	0	?	?
O=C(c1ccc(Cl)cc1)N1CCCCC(Sc2nnc(-c3ccc4c(c3)OCO4)o2)C1=O (stereo not drawn)	0	0	?	7.9µM
COc1c2c(nc3ccccc13)O[C@@H]([C@@](C)(O)CO)C2	-	0	0	0
SMILES	Imprint erasure	IkB signaling	p53ts 39C kill	p53ts 32C kill
Cc1ccc(C(=O)Nc2nc3ccc(S(C)(=O)=O)cc3s2)s1	0	0	12.6µM	10µM
CC(C)c1ccc(-c2noc(SCC(=O)N(C)c3ccc(F)cc3)n2)cc1	0[10.9 µM]	0	0	0
CCn1cc2nc(SCc3ccc(F)cc3)n(Cc3ccc(Cl)cc3)c(=O)c2n1	0[10.9 µM]	?	13µM	0
CC(C)[C@H]1C(=O)C(C(N)=O)=C(O)[C@]2(O)C(=O)C3=C(O)c4c(O)ccc(N(C)C)c4C[C@H]3C[C@@H]12	-	0	0	0
CCOC(=O)c1c(C)oc2ncnc(Nc3ccc(OCC)cc3)c12	0[10.9 µM]	0	0	0
COc1cc(Cl)c(C)cc1Nc1nc2ccccc2nc1NS(=O)(=O)c1ccccc1	0[10.9 µM]	?	0	0

Screening results as filed in PubChem BioAssay.
